High-throughput results (PubChem BioAssay)
Most compounds without a hit are left out; they make up all but 4.1% or so of the library.
DAX1 inh-1 = DAX1 (NR0B1) inhibitors on StAR promoter, primary screen, cell-based, luminescence, SF-1 (NR5A1), full-length DAX-1. 1.1% of 370,000 active. HEK293T StAR-luciferase reporter, SF-1/DAX-1 repression relief. inhibition, % at 6.8 µM. AID 652010, 2013;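 active = inhibition above the mean over all tested compounds plus 3 SD, cut at about 3.6% in these data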;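 note: 0% = DAX-1 cells with DMSO and 100% = cells lacking DAX-1 with DMSO; higher inhibition means more luminescence from relief of DAX-1 repression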
hcDAF-12 act = H. contortus DAF-12 nuclear receptor activators, primary screen, cell-based, luminescence, HEK293, lit1-tk-luc reporter | AID 652067, 2013 | HEK293 hcDAF-12 lit1-tk-luc reporter; 0% DMSO, 100% Δ7-dafachronic acid | activation, % at 6.8 µM | 1.4% of 370,000 active;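 active = activation above the mean of all tested compounds plus 3 SD, cut at about 5.5% in these data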;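 note: 100% = response to 3 µM Δ7-dafachronic acid high control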
hgDAF12 agonist = H. glycines DAF-12 receptor agonists, primary screen, cell-based, luminescence, HEK293, GAL4 fusion, UAS-luciferase; HEK293 GAL4-hgDAF12 UAS-luciferase reporter, agonist luminescence; normalized to butyrate control; activation, % at 6.8 µM; 1.8% of 370,000 active; Nuclear hormone receptor DAF-12 (Heterodera glycines), GAL4 fusion;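 active = activation above a cutoff set at the mean of all screened compounds plus 3 SD, cut at about 10% in these data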;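 note: 0% = DMSO wells and 100% = sodium butyrate wells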
DAX1 inh-2 = DAX1 (NR0B1) inhibitors, primary screen, cell-based, HEK293, Gal4-DAX1, luciferase luminescence. Nuclear receptor subfamily 0 group B member 1 (Homo sapiens), P51843. HEK293 Gal4-DAX1 luciferase reporter. inhibition, % at 6.75 µM. 0.99% of 340,000 active. AID 504766, 2011;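 active = inhibition above the mean over all tested compounds plus 3 SD, cut at about 4.2% in these data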;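 note: 0% = DAX1-transfected cells with DMSO and 100% = empty-vector control cells with DMSO; inhibition shows as a rise in luminescence from relieved DAX1 repression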
Target sequence (P51843 207-470 limits assumed): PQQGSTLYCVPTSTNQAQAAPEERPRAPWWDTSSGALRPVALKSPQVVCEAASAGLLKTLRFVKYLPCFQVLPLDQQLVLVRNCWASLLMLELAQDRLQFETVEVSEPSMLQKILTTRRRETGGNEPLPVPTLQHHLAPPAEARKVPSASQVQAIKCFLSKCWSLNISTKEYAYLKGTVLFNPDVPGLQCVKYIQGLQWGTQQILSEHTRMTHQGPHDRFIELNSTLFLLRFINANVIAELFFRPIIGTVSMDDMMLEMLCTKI
ssDAF12 agonist = S. stercoralis DAF-12 nuclear receptor activators, primary screen, cell-based, luminescence, HEK293, GRIP1 co-expression, lit1-tk-luc | Nuclear hormone receptor DAF-12 (Strongyloides stercoralis) | 1% of 370,000 active | activation, % at 6.8 µM | HEK293 ssDAF-12/GRIP1 lit1-tk-luc reporter; % of 3 µM dafachronic acid response;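 active = activation above the mean over all tested compounds plus 3 SD, cut at about 0.9% in these data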;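 note: 0% = DMSO-only wells and 100% = 3 µM delta7-dafachronic acid wells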
hgDAF12 ag = H. glycines DAF-12 receptor agonists, confirmation, cell-based, luminescence, HEK293, GAL4-LBD fusion; activation, % at 6.8 µM; 80% of 3,300 active; AID 743050, 2013; HEK293 GAL4-hgDAF12 luciferase reporter, agonist mode; percent of butyrate response; shares compounds with hgDAF12 agonist;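 active = mean activation over triplicate wells above the hit cutoff derived from the earlier primary screen, cut at about 11% in these data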;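 note: 0% = DMSO low control and 100% = 2 mM sodium butyrate high control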
LXR ag 2 = LXR agonists, Gal4 luciferase reporter, confirmation, counter-screen for hgDAF-12 agonist project, cell-based, luminescence, HEK293, H. glycines campaign; 3,300 tested, under 10 active; shares compounds with hgDAF12 agonist; AID 743051, 2013; 24 h; activation, % at 6.8 µM;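 active = mean activation of the triplicate above a set limit carried over from the primary screen, none filed active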
Target sequence (P55055 whole entry, looked up, the tested form may be a part): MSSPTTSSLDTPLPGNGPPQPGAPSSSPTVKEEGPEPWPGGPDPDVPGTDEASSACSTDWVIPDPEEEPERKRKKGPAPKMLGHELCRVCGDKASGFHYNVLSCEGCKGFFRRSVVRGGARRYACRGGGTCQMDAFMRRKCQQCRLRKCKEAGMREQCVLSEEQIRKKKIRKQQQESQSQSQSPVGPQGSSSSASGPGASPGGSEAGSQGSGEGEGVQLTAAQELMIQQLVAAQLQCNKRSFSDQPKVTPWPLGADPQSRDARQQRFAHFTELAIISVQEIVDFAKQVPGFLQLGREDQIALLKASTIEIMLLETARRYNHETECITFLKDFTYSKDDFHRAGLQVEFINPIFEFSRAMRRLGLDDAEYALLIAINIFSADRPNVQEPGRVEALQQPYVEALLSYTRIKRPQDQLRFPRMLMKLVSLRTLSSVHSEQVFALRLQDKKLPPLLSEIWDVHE
Starred values were filed as active, the others as inactive; · = no result shown.

SMILES | DAX1 inh-1 | hcDAF-12 act | hgDAF12 agonist | DAX1 inh-2 | ssDAF12 agonist | hgDAF12 ag | LXR ag 2
C=C1C(=O)[C@]23C[C@H]1CC[C@H]2[C@]1(C)CCC[C@@](C)(C(=O)OC)[C@H]1C[C@@H]3O | -7.4 | -9.8 | -17.9 | · | -3.4 | · | ·
O=C(NCCc1ccccc1)c1cc(-c2ccco2)on1 | 2.1 | 5.6* | 45.9* | 1.7 | 0.6 | 52.7* | 0.6
COc1ccc(-c2nc3cc([N+](=O)[O-])ccc3o2)cc1 | 2.2 | 2.4 | 13.9* | 6.2* | -0.4 | 16.6* | 0.8
Cc1cccc(NC(=S)NNC(=O)c2ccc3c(c2)OCO3)c1 | 3.9* | 3.1 | 18.4* | 2.6 | 0.0 | 13.2* | 0.5
Clc1ccc2nc(CNc3nc(N4CCOCC4)nc4c3ncn4-c3ccsc3)[nH]c2c1 | · | -5.9 | -10.4 | · | -3.0 | · | ·
C=CCN1C(=O)[C@@H](CC(=O)N2CCSCC2)[C@]2(C(=O)OC)CCCCC=C12 | 0.4 | 0.8 | 17.4* | · | -1.6 | -0.1 | 0.0
CCC(=O)Nc1nc(-c2ccc3c(c2)OCCO3)cs1 | 2.7 | 5.0 | 19.2* | 1.3 | -0.3 | 16.0* | 0.7
CC1(C(=O)O)CCCN1C(=O)c1cccc(F)c1 (configuration not stated) | -0.3 | -0.9 | 2.6 | · | -0.5 | · | ·
CC(=O)O[C@H]1[C@H](OC(C)=O)C[C@]2(OC(C)=O)C[C@H]1OC2=O | · | -1.9 | 2.4 | · | -1.3 | · | ·
COc1ccc(NC(=S)Nc2ncccc2C)cc1OC | 2.5 | 3.1 | 20.8* | 1.8 | -0.5 | 5.5 | 0.1
Cc1ccc2nc(-c3ccc(NC(=S)NCCC(C)C)cc3)sc2c1 | 3.2 | 3.9 | 13.6* | 1.9 | 0.4 | 15.1* | 0.6
Cc1ccccc1NC(=O)c1cnc2ccccn2c1=O | 4.2* | 4.2 | 16.4* | -0.8 | 0.3 | 15.6* | 0.9
CC(C)(C)c1cc(NC(=O)Nc2ccccc2)no1 | 2.4 | 5.3 | 22.8* | 2.7 | 0.0 | 18.9* | 0.8
O=C(O)c1cccc2c(-c3ccccc3)c(-c3ccccc3)[nH]c12 | -0.2 | 0.1 | -2.6 | -0.9 | -0.8 | · | ·
O=C(N/N=C/c1ccccc1)c1[nH]ncc1Br | 1.9 | 1.5 | 15.2* | 4.2* | -0.3 | 13.6* | 0.3
O=C(Nc1cccc(O)c1)c1cc(-c2cccs2)on1 | 2.6 | 2.8 | 14.7* | 1.0 | -0.1 | 21.1* | 0.4
COC(=O)C1=C(C)N(Cc2ccc(C(F)(F)F)cc2)C(=NCc2ccc3c(c2)OCO3)NC1c1ccccc1 (configuration not stated) | 0.8 | -0.2 | 1.2 | · | -0.4 | · | ·
COC(=O)N1C[C@H](Oc2ncccn2)[C@H]2C[C@@H]1c1ccccc1O2 | 0.0 | -0.8 | 1.4 | · | -0.7 | · | ·
Cc1ccccc1/C=C\c1nc2ccccc2c(=O)[nH]1 | 3.3 | 2.1 | 15.5* | 2.3 | 1.3* | 20.0* | 0.8
O=C(Nc1ccc2c(c1)CCC2)Nc1ccc2c(c1)OCO2 | 1.5 | 1.5 | 13.8* | 2.5 | -0.8 | 14.1* | 0.5
Brc1c(CSc2nc3ccccc3s2)nc2ncccn12 | 3.1 | 0.5 | 16.3* | 0.6 | -0.4 | 11.7* | 0.6
Cc1ccc(NC(=O)Nc2ccc3c(c2)OCO3)c(Br)c1 | 2.1 | 0.3 | 2.4 | 0.3 | -1.4 | · | ·
CN1C(=O)/C(=C/C=C2\SCCN2C)N(C)C1=S | 2.1 | 2.3 | 14.3* | 0.7 | 0.1 | 14.9* | 0.6
C[C@@H]1[C@@H](O)C[C@@]2(C[C@H](O)c3cc(Cl)cc(Cl)c3O2)O[C@H]1c1ccccc1Cl | 0.2 | -0.9 | 0.7 | · | -1.0 | · | ·
CC(=O)N1C[C@H]2CON(C)[C@H]2C[C@H]1c1cccc(-c2ccccc2C)c1 | -0.7 | -5.4 | -12.9 | -0.4 | -1.8 | · | ·
SMILES | DAX1 inh-1 | hcDAF-12 act | hgDAF12 agonist | DAX1 inh-2 | ssDAF12 agonist | hgDAF12 ag | LXR ag 2
NC(=O)C1CCN(c2ncc(Br)cn2)CC1 | · | 1.7 | 0.9 | · | -0.7 | · | ·
COc1ccc(CCNC(=O)c2cc(-c3ccco3)on2)cc1OC | -1.8 | -2.0 | 13.9* | -1.6 | -1.9 | 11.3* | -0.1
COc1cc(N)ccc1NC(=O)c1cc2ccccc2o1 | 1.3 | 4.4 | 17.4* | 3.9 | 0.3 | 9.0 | 0.5
CCOC(=O)[C@@]12CCCC3=C1N(CCC3)C(=O)[C@H]2CC(=O)NCCc1ccccc1OC | -0.1 | -1.7 | -3.1 | · | -1.2 | · | ·
Cc1ccc(C(=O)N2CCc3ccccc32)o1 | 3.8* | 5.2 | 15.5* | 1.0 | 2.1* | 16.2* | 0.8
O=C(NCCN1CCC(n2c(=O)[nH]c3ccccc32)CC1)C(c1ccccc1)c1ccccc1 | -2.2 | -2.7 | -2.5 | · | -1.5 | · | ·
Cc1cccc(NC(=O)c2ccc3c(c2)OCCO3)c1 | 1.9 | 5.2 | 16.9* | -3.3 | -0.6 | 17.7* | 1.2
Cc1ccc(C2(C)NC(=O)N(CC(=O)Nc3nc(-c4ccccn4)cs3)C2=O)cc1 (configuration not stated) | -3.0 | -1.5 | 0.3 | -1.5 | -0.9 | · | ·
O=c1c2c(nc3cc(-c4ccc(Br)cc4)[nH]n13)CCCC2 | 3.7* | 1.4 | 14.0* | 6.3* | 1.4* | 19.8* | 1.1
CC(=O)c1ccc(NC(=O)c2ccc3nc(C)sc3c2)cc1 | 0.3 | 0.9 | 9.6 | 1.8 | 0.7 | · | ·
Cc1cc(C)n2c(SCC(=O)NC3CCCCC3C)nnc2n1 (configuration not stated) | -0.2 | -1.4 | -0.4 | 1.4 | -1.8 | · | ·
CSc1ccc(-c2cnc(N3CCC(C(N)=O)CC3)s2)cc1 | · | 3.5 | 20.8* | · | 0.8 | 17.4* | 0.9
CC(=O)Nc1ccc(N=Nc2ccccc2)cc1 | 4.2* | 4.5 | 15.8* | 2.4 | -0.6 | 15.1* | 0.5
O=C(Nc1ccc(N2CCCCC2)cc1)c1ccc(F)cc1F | 3.6* | 5.7* | 13.3* | 2.0 | 0.3 | 16.9* | 0.9
Cc1cc(C)cc(-n2c(C)cc(C(=O)CSc3nnnn3C)c2C)c1 | -1.5 | -1.0 | 2.2 | -1.0 | -1.4 | · | ·
Nc1ccn([C@@H]2O[C@H](C(=O)N[C@H](Cc3ccccc3)C(=O)N3CCSC3)[C@@H](O)[C@H]2O)c(=O)n1 | -0.5 | 0.4 | -3.2 | · | -0.5 | · | ·
Oc1ccc(-c2cnc3ccccc3n2)cc1 | 2.4 | 3.9 | 14.7* | 3.0 | -0.6 | 20.1* | 0.9
COc1ccc(C2=Nn3c(nnc3-c3ccccc3Cl)SC2)cc1OC1CCOC1 (configuration not stated) | -0.1 | -1.8 | -1.9 | 1.3 | -0.8 | · | ·
